We go through 5 compounds from PubChem BioAssay.

Assay [1] concerns PRMT1 (protein arginine N-methyltransferase 1). Briefly: PRMT1 binders on small-molecule microarrays, primary screen, biochemical, small-molecule microarray, 635 nm fluorescence (AID 1088).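 Note: binding of Prmt1 protein to compounds spotted on small-molecule microarray slides.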 The conditions noted are these: small-molecule microarray binding, higher = more signal.
Assay [2] is described as follows: yeast growth modulation, basal conditions, primary screen, YJM789 clinical isolate, OD600, 24 h (AID 1089).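 Note: growth of clinical yeast isolate S. cerevisiae YJM 789 seeded 1000 cells per well; test concentration not given here.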 The conditions noted are these: S. cerevisiae YJM789 growth, higher = more signal, called active from +8 up or from −8 down.
Assay [3] can be described thus: fission yeast growth modulation, primary screen, strain 972, OD600, 24 h, no modulator (AID 1090).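 Note: basal condition with compound alone and no growth modifier present; test concentration not given here.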 The following applies: S. pombe 972 growth, higher = more signal, called active from +8 up or from −8 down.
Assay [4] in a line: S. cerevisiae growth modulation with rapamycin, primary screen, strain BY4716, OD600, 96 h (AID 1091). Note: test concentration not given here. The following applies: higher = more signal, called active from +8 up or from −8 down.
Assay [5] has as its target Torsin-1A-interacting protein 2 (Homo sapiens) (UniProt Q8NFQ8). The experiment in a line: LULL1 binders on small-molecule microarray, primary screen, cell lysate, human LULL1 lysate, 635/667 nm fluorescence (AID 1092).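 Note: probe is lysate of COS7 cells overexpressing human LULL1; score merges per-feature 667 nm fluorescence with signal-to-noise.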 The following applies: hLULL1 lysate binding, 635 nm fluorescence, higher = more signal.
A short description of assay [6]: E. coli growth modulation, two-sided OD650, primary screen, E. coli filamentation project, strain DRC41, 24 h (AID 1093).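 Note: MC1000 strain lacking acrAB efflux and sulA so SOS filamentation is blocked; test concentration not given here.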 The following applies: OD650, 24 h, higher = more signal, called active from +8 up or from −8 down.
Assay [7] is described as follows: small-molecule microarray binders of probe aLefty2, primary screen, biochemical, biotinylated probe, 635/667 nm fluorescence (AID 1094).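 Note: score merges spot fluorescence near 667 nm with spot signal-to-noise ratio.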 The following applies: higher = more signal.
Assay [8] deals with Noggin (protein binding on small-molecule microarray). The experiment in a line: Noggin binders on small-molecule microarray, primary screen, biochemical, 635/667 nm fluorescence (AID 1095).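 Note: score merges 667 nm feature fluorescence with signal to noise over triplicate slides.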 The following applies: 635 nm fluorescence, higher = more signal.
For assay [9], the target named is Neurogenic locus notch homolog protein 3 (Homo sapiens) (UniProt Q9UM47). Briefly: NOTCH3 binders on small-molecule microarray, primary screen, biochemical, 635/667 nm fluorescence (AID 1096). The following applies: NOTCH3 binding, 635 nm fluorescence, higher = more signal.
Assay [10] can be described thus: small-molecule microarray binders of probe aEGFR, primary screen, biochemical, biotinylated probe, 635/667 nm fluorescence (AID 1097).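 Note: probe is a biotinylated anti-EGFR antibody binding compounds printed on slides; score combines fluorescence near 667 nm and signal to noise of each spot.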 The following applies: higher = more signal.
Assay [11] concerns Plasmodium falciparum Sir2 (PF13_0152, Sir2A). The experiment in a line: pfSir2 binders on small-molecule microarrays, primary screen, biochemical, small-molecule microarray, 635 nm fluorescence (AID 1098).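 Note: score merges spot fluorescence intensity with its signal-to-noise ratio.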 The following applies: small-molecule microarray binding, fluorescence 635 nm; higher = more signal.
Assay [12] can be described thus: small-molecule microarray binders of probe aDKK1, primary screen, biochemical, biotinylated probe, 635/667 nm fluorescence (AID 1099).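 Note: score merges 667nm spot fluorescence with signal to noise across triplicate slides; reference of the scale not given here.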 The following applies: higher = more signal.
Assay [13] in a line: small-molecule microarray binders of probe aCHRDL2, primary screen, biochemical, biotinylated probe, 635/667 nm fluorescence (AID 1100). The conditions noted are these: higher = more signal.
Assay [14] is described as follows: splicing luciferase reporter signal modulators, primary screen, spliceosome inhibition project, cell-based, HEK293, splice +/- reporter (AID 1101).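 Note: HEK293 cells carrying a splicing-competent luciferase reporter gene; test concentration not given here.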 The conditions noted are these: luminescence, 24 h, higher = more signal, called active from +8 up or from −8 down. For orientation: Reporter assays use an easily measured gene product as a stand-in for the process of interest.

The target in assay [15] is Fibroblast growth factor 10 (Homo sapiens) (UniProt O15520). The experiment in a line: FGF10 binders on small-molecule microarrays, primary screen, biochemical, small-molecule microarray, 635 nm fluorescence (AID 1102). The following applies: FGF10 binding, fluorescence 635 nm, higher = more signal.
Assay [16] deals with glycogen synthase kinase-3 (GSK3A per assay name; protocol says GSK3B). The experiment in a line: GSK3 binders on small-molecule microarrays, primary screen, biochemical, small-molecule microarray, 635 nm fluorescence, GSK3A (AID 1103). Note: the record names both GSK3A and GSK3B. The following applies: small-molecule microarray binding, fluorescence 635 nm; higher = more signal.
Assay [17] concerns the target Epidermal growth factor receptor (Homo sapiens) (UniProt P00533). The experiment in a line: EGFR binders on small-molecule microarrays, primary screen, biochemical, small-molecule microarray, 635 nm fluorescence (AID 1104).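 Note: score merges 667 nm emission intensity with spot signal to noise over triplicate slides.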 The conditions noted are these: EGFR binding, higher = more signal.
Assay [18] deals with Follistatin-related protein 3 (Homo sapiens) (UniProt O95633). Briefly: FSTL3 binders on small-molecule microarrays, primary screen, biochemical, small-molecule microarray, 635 nm fluorescence (AID 1105).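 Note: score merges emission near 667 nm and signal to noise per printed spot across three slides.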 The conditions noted are these: FSTL3 binding, higher = more signal.
In assay [19] the target is Dickkopf-related protein 1 (Homo sapiens) (UniProt O94907). Briefly: DKK1 binders on small-molecule microarrays, primary screen, biochemical, small-molecule microarray, 635 nm fluorescence scan (AID 1106).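 Note: score merges emission near 667 nm with signal to noise over three replicate slides.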 The following applies: DKK1 binding, higher = more signal.
The test system of assay [20] is Inhibin beta A chain (activin A). The experiment in a line: INHBA (activin A) binders on microarrays, primary screen, biochemical, small-molecule microarray, 635 nm fluorescence scan (AID 1107).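 Note: mouse activin A protein probed at 4.33 µg/mL on printed slides; score merges bound-protein fluorescence near 667 nm with spot signal-to-noise.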 The following applies: small-molecule microarray binding, higher = more signal.

Each structure is given as a SMILES string. Calls of active or inactive are those of the source.

Sequence of Follistatin-related protein 3 (Homo sapiens) (O95633 whole entry, looked up): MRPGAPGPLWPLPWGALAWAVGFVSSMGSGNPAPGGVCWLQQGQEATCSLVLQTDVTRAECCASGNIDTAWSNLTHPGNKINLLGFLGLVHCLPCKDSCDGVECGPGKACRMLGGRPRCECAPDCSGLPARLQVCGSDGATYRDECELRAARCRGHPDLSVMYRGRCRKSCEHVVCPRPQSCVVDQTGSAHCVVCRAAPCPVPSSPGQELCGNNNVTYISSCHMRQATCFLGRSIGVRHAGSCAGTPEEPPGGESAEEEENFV
Sequence of Neurogenic locus notch homolog protein 3 (Homo sapiens) (Q9UM47 whole entry, looked up): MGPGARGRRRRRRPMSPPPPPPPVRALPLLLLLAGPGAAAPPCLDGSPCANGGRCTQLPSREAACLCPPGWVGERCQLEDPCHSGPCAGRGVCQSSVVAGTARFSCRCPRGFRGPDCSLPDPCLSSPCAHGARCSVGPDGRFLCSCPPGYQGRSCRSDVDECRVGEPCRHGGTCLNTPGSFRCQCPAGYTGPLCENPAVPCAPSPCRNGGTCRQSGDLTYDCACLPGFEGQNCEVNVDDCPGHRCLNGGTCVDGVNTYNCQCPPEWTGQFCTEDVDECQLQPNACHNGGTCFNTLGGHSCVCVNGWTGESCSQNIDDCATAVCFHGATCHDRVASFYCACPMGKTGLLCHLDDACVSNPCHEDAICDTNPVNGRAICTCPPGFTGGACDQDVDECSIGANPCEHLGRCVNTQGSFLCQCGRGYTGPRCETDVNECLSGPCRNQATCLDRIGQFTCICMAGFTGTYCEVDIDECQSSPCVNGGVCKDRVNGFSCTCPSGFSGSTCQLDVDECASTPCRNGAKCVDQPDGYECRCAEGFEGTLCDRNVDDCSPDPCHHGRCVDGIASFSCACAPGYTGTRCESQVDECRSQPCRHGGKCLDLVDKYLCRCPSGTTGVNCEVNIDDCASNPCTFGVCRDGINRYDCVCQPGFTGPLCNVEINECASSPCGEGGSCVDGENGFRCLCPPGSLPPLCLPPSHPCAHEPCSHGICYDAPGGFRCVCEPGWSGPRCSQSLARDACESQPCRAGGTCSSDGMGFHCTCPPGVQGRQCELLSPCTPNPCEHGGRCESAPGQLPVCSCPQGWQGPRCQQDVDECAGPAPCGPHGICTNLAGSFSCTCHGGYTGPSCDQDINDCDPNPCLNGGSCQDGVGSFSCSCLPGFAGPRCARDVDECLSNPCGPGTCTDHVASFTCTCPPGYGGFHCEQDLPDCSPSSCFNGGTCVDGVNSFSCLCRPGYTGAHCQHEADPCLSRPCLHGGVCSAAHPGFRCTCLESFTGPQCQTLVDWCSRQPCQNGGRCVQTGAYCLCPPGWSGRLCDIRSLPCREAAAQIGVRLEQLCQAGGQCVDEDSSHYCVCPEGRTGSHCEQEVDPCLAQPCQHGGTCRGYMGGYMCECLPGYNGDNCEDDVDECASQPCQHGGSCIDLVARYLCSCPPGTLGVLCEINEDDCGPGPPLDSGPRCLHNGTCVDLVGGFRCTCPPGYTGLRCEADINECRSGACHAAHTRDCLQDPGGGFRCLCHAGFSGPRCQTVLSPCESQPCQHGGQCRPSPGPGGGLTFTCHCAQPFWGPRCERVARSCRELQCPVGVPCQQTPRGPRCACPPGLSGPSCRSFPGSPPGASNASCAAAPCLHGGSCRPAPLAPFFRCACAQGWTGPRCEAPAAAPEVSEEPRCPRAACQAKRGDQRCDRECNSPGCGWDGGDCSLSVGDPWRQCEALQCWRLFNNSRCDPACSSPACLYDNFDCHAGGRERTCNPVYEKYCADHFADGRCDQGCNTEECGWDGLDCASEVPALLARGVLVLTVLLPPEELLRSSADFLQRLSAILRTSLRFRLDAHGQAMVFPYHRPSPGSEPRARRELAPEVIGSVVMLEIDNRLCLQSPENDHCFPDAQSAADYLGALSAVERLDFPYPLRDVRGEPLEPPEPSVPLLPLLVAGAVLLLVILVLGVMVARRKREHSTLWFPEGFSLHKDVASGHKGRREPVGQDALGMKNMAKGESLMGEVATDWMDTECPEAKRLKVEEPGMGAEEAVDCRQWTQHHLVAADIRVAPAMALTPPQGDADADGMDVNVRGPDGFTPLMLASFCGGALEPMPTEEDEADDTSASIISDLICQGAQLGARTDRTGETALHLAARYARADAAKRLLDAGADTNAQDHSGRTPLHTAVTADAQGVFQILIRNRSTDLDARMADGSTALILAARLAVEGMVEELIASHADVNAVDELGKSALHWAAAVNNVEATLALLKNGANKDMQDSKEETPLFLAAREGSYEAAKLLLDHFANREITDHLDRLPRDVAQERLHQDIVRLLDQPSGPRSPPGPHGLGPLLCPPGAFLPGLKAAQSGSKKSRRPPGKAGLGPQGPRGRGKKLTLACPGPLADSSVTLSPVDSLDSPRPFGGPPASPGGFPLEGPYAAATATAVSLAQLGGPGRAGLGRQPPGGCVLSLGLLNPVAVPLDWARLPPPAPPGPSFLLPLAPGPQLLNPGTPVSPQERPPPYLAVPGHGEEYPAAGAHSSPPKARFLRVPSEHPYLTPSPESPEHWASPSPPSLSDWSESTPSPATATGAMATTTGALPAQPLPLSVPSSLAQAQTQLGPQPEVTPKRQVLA
Sequence of Epidermal growth factor receptor (Homo sapiens) (P00533 whole entry, looked up): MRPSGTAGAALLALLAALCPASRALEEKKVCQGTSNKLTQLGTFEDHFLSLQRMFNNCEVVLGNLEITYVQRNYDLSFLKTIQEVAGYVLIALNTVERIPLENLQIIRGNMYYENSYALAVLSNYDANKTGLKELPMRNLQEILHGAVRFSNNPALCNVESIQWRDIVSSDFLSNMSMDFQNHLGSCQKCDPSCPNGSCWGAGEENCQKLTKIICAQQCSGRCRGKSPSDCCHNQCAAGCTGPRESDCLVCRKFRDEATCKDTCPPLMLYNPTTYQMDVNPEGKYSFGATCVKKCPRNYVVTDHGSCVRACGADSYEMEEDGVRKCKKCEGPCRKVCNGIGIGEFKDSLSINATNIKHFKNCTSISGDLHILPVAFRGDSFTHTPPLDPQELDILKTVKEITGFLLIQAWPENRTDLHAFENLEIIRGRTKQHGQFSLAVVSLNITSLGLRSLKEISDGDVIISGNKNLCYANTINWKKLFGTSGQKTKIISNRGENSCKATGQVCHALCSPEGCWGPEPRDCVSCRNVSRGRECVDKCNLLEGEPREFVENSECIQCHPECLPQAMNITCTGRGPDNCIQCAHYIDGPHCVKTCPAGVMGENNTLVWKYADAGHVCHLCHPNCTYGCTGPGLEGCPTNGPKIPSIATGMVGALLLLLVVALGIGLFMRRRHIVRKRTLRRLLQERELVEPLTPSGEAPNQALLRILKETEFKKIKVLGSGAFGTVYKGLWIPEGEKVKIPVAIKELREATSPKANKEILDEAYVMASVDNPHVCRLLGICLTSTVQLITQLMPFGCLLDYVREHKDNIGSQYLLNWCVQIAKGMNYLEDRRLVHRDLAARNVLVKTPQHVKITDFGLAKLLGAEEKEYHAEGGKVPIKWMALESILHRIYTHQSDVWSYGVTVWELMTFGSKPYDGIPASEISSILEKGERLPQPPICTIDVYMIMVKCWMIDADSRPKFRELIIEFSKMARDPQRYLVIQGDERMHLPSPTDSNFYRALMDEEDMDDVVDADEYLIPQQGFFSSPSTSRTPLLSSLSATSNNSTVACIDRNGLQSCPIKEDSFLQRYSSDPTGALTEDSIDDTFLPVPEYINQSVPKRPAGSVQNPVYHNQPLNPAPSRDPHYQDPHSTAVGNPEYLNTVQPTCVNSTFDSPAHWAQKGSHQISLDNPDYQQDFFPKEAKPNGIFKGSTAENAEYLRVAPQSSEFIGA
Sequence of Dickkopf-related protein 1 (Homo sapiens) (O94907 whole entry, looked up): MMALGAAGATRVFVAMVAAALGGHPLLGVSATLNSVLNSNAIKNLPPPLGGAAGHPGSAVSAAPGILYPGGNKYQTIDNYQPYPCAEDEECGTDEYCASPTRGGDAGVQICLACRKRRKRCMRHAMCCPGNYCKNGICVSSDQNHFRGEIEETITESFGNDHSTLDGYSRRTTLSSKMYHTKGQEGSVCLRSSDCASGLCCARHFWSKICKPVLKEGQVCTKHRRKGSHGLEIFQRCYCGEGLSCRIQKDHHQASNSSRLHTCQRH
Sequence of Fibroblast growth factor 10 (Homo sapiens) (O15520 whole entry, looked up): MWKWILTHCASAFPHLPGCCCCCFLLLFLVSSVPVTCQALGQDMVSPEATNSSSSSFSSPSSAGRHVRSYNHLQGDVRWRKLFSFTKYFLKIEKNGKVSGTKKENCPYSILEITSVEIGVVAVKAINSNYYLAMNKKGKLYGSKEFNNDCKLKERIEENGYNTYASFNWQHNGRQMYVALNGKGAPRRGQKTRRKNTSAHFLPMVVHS
Sequence of Torsin-1A-interacting protein 2 (Homo sapiens) (Q8NFQ8 whole entry, looked up): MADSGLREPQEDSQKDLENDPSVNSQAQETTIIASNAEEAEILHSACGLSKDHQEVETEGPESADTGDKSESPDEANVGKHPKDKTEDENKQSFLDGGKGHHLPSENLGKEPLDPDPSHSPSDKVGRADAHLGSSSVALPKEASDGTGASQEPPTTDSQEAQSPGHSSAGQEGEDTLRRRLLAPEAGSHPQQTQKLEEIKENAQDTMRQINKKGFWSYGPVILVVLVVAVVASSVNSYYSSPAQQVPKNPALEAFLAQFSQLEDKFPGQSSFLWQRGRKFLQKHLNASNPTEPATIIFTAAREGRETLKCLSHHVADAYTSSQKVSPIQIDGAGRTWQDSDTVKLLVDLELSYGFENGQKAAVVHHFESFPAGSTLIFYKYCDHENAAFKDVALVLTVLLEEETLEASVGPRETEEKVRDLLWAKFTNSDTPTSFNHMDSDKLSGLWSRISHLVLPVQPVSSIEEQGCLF

For the compound `O=C(CS)NCCCCCCNC(=O)[C@H]1C[C@H]2C(=O)N[C@@H](Cc3ccccc3)C(=O)N2[C@H]1c1ccc(O)cc1`, the composite z-score in assay [1] is 1.53; in [5] it was 1.91; in assay [7], -0.316; in [8], 0.405; in [9] it was 0.635; in assay [10], -0.105. Also, the composite z-score in [11] is 1.67; in assay [12], -0.249; in assay [13] it was -0.0488; in [15] it was 1.39; in assay [16], 0.992; in [17], 0.0478. For the same compound, the composite z-score in [18] was 0.333; in assay [19], 0.75; in [20] it was -0.95. In addition, the z-score was 0.407 (inactive) in assay [2]; 1.1 (inactive) in assay [3]; 1.12 (inactive) in assay [4]; -0.0352 (inactive) in assay [6]; -0.239 (inactive) in assay [14].
For the compound `[N-]=[N+]=Nc1ccccc1[C@@H]1OC(c2ccc(OCCCO)cc2)=N[C@]1(Cc1ccccc1)C(=O)NCC(O)CO` (stereo not given in full), the composite z-score in [1] amounted to 1.55; in assay [5], 2.65; in assay [7], 0.589; in assay [8] it was 0.244; in assay [9], 0.0643; in assay [10], 0.206. Besides, the composite z-score in assay [11] is 1.08; in [12], 1.33; in [13] it was 1.4; in [15] it was 0.915; in assay [16], -0.216; in assay [17], -0.433. Moreover, the composite z-score is 0.18 in [18], -0.647 in assay [19] and 1.09 in [20]. Further, the z-score in assay [2] is -0.281 (inactive); in assay [3], -1.4 (inactive); in assay [4] it was 1.32 (inactive); in assay [6] it was 1.05 (inactive); in assay [14] it was -1.37 (inactive).
Regarding `CC1=C([C@H](O)CCc2ccccc2)[C@H](CO)[C@@H]2C(=O)N(C)C(=O)[C@@H]2C1`, the composite z-score in assay [1] is 0.958; in [5], 1.07; in [7], -0.152; in assay [8] it was 0.296; in assay [9] it was 0.394; in [10], -0.154. For the same compound, the composite z-score is 0.843 in [11]; -0.173 in assay [12]; -0.495 in assay [13]; 0.383 in [15]; 0.271 in assay [16]; 0.243 in assay [17]. Further, the composite z-score in assay [18] came to 0.491; in assay [19], 0.446; in assay [20] it was 0.162. Besides, the z-score was 0.618 (inactive) in assay [2]; -0.589 (inactive) in assay [3]; 0.123 (inactive) in assay [4]; 1.3 (inactive) in assay [6]; 0.626 (inactive) in [14].
In the case of `COCCCNC(=O)[C@@]1(Cc2ccccc2N=[N+]=[N-])N=C(c2ccc(OCCCO)cc2)O[C@H]1c1ccccc1`, the composite z-score in [1] is 1.55; in assay [5], 3.1; in assay [7], 0.0894; in [8], 0.923; in assay [9], 0.74; in assay [10], -0.096. Further, the composite z-score in assay [11] was 1.55; in assay [12] it was 0.231; in assay [13], 1.01; in [15] it was 0.911; in [16], 1.28; in assay [17], -0.338. The values for the composite z-score in assay [18], in assay [19] and in assay [20] were 0.402, 0.157 and 1.14, respectively. Also, the z-score in assay [2] is -0.22 (inactive); in [3] it was -1.17 (inactive); in [4] it was 0.388 (inactive); in assay [6] it was 0.478 (inactive); in assay [14], 0.181 (inactive).
Regarding `O=C1C[C@@](C(=O)NCCN2CCOCC2)(c2ccc([N+](=O)[O-])cc2)[C@@H](c2ccc(CO)cc2I)N1C1CCCCC1`, the composite z-score in assay [1] was 1.3; in assay [5] it was 2.79; in assay [7] it was -0.147; in assay [8] it was 0.914; in assay [9], 0.91; in assay [10], -0.0963. For the same compound, the composite z-score in [11] was 0.979; in assay [12] it was -0.0973; in [13], -0.0907; in [15], 0.76; in assay [16], 1.15; in assay [17], 0.593. Moreover, the composite z-score in [18] was determined as 0.926; in assay [19], 0.397; in [20], 0.454. In addition, the z-score is -1.9 (inactive) in [2]; -2.09 (inactive) in assay [3]; -1.05 (inactive) in assay [4]; 0.685 (inactive) in [6]; -0.131 (inactive) in [14].
